The compounds below were run on Plasmodium falciparum (assay: GSK_TCMDC: Inhibition of Plasmodium falciparum 3D7 in whole red blood cells, using parasite LDH activity as an index of growth. Test compounds present at 2uM).
Assay type: functional

**Q.** With `Cl.NC1=NC(CCc2ccccc2)N(c2ccc(Cl)cc2)C(N)=N1` (configuration not stated) as the compound, how does the Inhibition read?
**A.** The Inhibition was 94%.

**Q.** For `N#CN1CC[C@@H](NS(=O)(=O)Cc2ccc(Cl)c(Cl)c2)C1`, which Inhibition is on record?
**A.** Its Inhibition is 94%.

**Q.** Which Inhibition does the source give for `CO/C(=C\C=C\c1cc2cc(Cl)c(Cl)cc2[nH]1)C(=O)NC1CCN(CCOc2ccccc2)CC1` here?
**A.** Its Inhibition is 100%.

**Q.** How did the Inhibition turn out when `Cc1[nH]c(C)c(-c2ccc(OCc3cc(C(F)(F)F)cc(C(F)(F)F)c3)nc2)c(=O)c1Br` was run?
**A.** Its Inhibition is 98%.

**Q.** How did the Inhibition turn out when `O=[N+]([O-])c1cccc(-c2nc(-c3ccc(Br)cc3)[nH]c2-c2ccc(Br)cc2)c1` was run?
**A.** The Inhibition was 99%.

**Q.** With `CC(C)CNC(=O)CN1C(=O)C(c2ccccc2)(c2ccccc2)N=C1N` as the compound, how does the Inhibition read?
**A.** The Inhibition was 94%.

**Q.** For `CCOC(=O)C(C(C)=O)C(c1ccccc1)C(C(C)=O)C(=O)OCC` (configuration not stated), which Inhibition is on record?
**A.** The Inhibition was 95%.

**Q.** With `Cc1cc(=NN=Cc2ccccc2Cl)c2cccc(C)c2[nH]1` as the compound, how does the Inhibition read?
**A.** The Inhibition was 97%.

**Q.** Which Inhibition does the source give for `O=C(/C=C/c1ccc(Cl)c(Cl)c1)NCCCCCN1CCC(NC(=O)Nc2ccc3c(c2)OCO3)CC1` here?
**A.** Its Inhibition is 100%.

**Q.** Which Inhibition does the source give for `CCCNc1ccc(-c2cc(C(N)=O)c3[nH]cc(C4CCN(S(=O)(=O)CC)CC4)c3c2)cn1.O=C(O)C(F)(F)F` here?
**A.** Its Inhibition is 99%.

**Q.** With `O=C(C=Cc1ccc(Cl)c(Cl)c1)NCCCCCN1CCCC(CCCNC(=O)C2CC2c2ccccc2)C1` (configuration not stated) as the compound, how does the Inhibition read?
**A.** Its Inhibition is 85%.

**Q.** How did the Inhibition turn out when `CCCCCN1C(=O)N(c2ccc(Cl)c(Cl)c2)C(N(O)C(=O)Nc2ccc(Cl)c(Cl)c2)C1(C)C` (configuration not stated) was run?
**A.** Its Inhibition is 94%.

**Q.** With `CCN(CC)/C(=N/C(=N)Nc1ccc(Cl)cc1)NCCCCCCCCN/C(=N\C(=N)Nc1ccc(Cl)cc1)N(CC)CC` as the compound, how does the Inhibition read?
**A.** The Inhibition was 99%.

**Q.** How did the Inhibition turn out when `COc1ccc2nccc([C@@H](O)CN3CCC(NCCOc4cccc(C(F)(F)F)c4Cl)CC3)c2c1.O=C(O)C(=O)O` was run?
**A.** The Inhibition was 100%.

**Q.** For `Cc1ccc2[nH]c(-c3cc(-c4ccc(CO)cc4)cnc3N)nc2c1.O=C(O)C(F)(F)F`, which Inhibition is on record?
**A.** The Inhibition was 95%.

**Q.** How did the Inhibition turn out when `CN1CCC(Oc2ccc(CN3CC[C@H](NC(=O)c4ccc(Cl)c(Cl)c4)C3)cc2Cl)C1.O=C(O)C(F)(F)F` (some centres not stated) was run?
**A.** Its Inhibition is 100%.

**Q.** With `O=C(Nc1cccc(-c2ccc(-c3nc4ccccc4[nH]3)cc2)c1)Nc1ccc(F)c(F)c1F` as the compound, how does the Inhibition read?
**A.** The Inhibition was 100%.

**Q.** Which Inhibition does the source give for `CN1CCN(CC(=O)Nc2cccc(-c3ccc(-c4nc5cc(F)ccc5[nH]4)s3)c2)CC1` here?
**A.** Its Inhibition is 100%.

**Q.** With `COc1ccc(-c2ccc(NC(=O)c3ccc(C#N)cc3)cc2)cc1CN1CCCC1.O=C(O)C(F)(F)F` as the compound, how does the Inhibition read?
**A.** Its Inhibition is 95%.

**Q.** How did the Inhibition turn out when `Cc1cc(-c2ccc3occ(CCN)c3c2)cnc1N` was run?
**A.** Its Inhibition is 92%.

**Q.** How did the Inhibition turn out when `COc1ccc(Br)cc1/C=C/C(=O)Nc1ccc(C2CCCN(C)C2)cc1.O=CO` (configuration not stated) was run?
**A.** Its Inhibition is 100%.

**Q.** With `Cc1ccc(Nc2nnc(SCC(=O)Nc3ccc(CN4CCCC4)cc3)s2)cc1` as the compound, how does the Inhibition read?
**A.** Its Inhibition is 91%.

**Q.** How did the Inhibition turn out when `CCn1ncc2c(NC3CCOCC3)c(CNC(=O)c3ccnn3C)c(C)nc21` was run?
**A.** Its Inhibition is 98%.

**Q.** With `COC(=O)c1cc(C(O)CNC(C)CCc2cccc(F)c2)ccc1O.Cl` (configuration not stated) as the compound, how does the Inhibition read?
**A.** The Inhibition was 94%.

**Q.** `CC(C)COc1ccc(Cl)cc1Cc1nc(-c2nc3ccc(CN4CCN(C)CC4)cc3[nH]2)co1.Cl` was tested. Which Inhibition did it give?
**A.** Its Inhibition is 100%.

**Q.** For `CCCCCCOc1ccc(C(=O)NCCCC2CCCN(CCCCCNC(=O)C=Cc3ccc(Cl)c(Cl)c3)C2)cc1` (configuration not stated), which Inhibition is on record?
**A.** The Inhibition was 96%.

**Q.** Which Inhibition does the source give for `N#Cc1cncc(-c2nc3c(N4CCN(c5cnccn5)CC4)cccc3n2CCNCc2ccccc2)c1.O=C(O)C(F)(F)F` here?
**A.** The Inhibition was 99%.

The compounds below were run on Plasmodium falciparum (assay: GSK_TCMDC: Inhibition of Plasmodium falciparum Dd2 in whole red blood cells, using parasite LDH activity as an index of growth. Test compounds present at 2uM).
Assay type: functional

**Q.** For `O=C(Nc1cccc(C(F)(F)F)c1)NC1CCN(c2ccnc3cc(Cl)ccc23)C1.O=C(O)C(F)(F)F` (configuration not stated), which Inhibition is on record?
**A.** The Inhibition was 89%.

**Q.** With `COc1ccc2nccc([C@@H](O)CN3CCC(NCc4cnc5c(c4)NC(=O)CS5)CC3)c2c1.O=C(O)C(=O)O` as the compound, how does the Inhibition read?
**A.** The Inhibition was 29%.

**Q.** With `O=C(NCC1CCN(Cc2cccc(C(F)(F)F)c2)C1)c1cc(-c2cccc(Cl)c2)cs1.O=C(O)C(F)(F)F` (configuration not stated) as the compound, how does the Inhibition read?
**A.** Its Inhibition is 14%.

**Q.** With `COc1ccc(CN(C)Cc2ccc(NC(=O)c3cccc4c(=O)c5cccc(C)c5[nH]c34)cc2)cc1OC` as the compound, how does the Inhibition read?
**A.** Its Inhibition is 22%.

**Q.** `Cc1cc(N(C)C2CCN(C)C2)nc(Nc2ccc(Cl)cc2)n1` (configuration not stated) was tested. Which Inhibition did it give?
**A.** Its Inhibition is 88%.

**Q.** Which Inhibition does the source give for `CCOc1cc(Br)c(C(C)NC(=O)c2cccc(OC)c2)cc1OCC` (configuration not stated) here?
**A.** The Inhibition was 37%.

**Q.** Which Inhibition does the source give for `N#Cc1ccc(CN2CCC(Oc3ccc(NC(=O)c4ccccc4)cc3Cl)CC2)cc1.O=C(O)C(F)(F)F` here?
**A.** The Inhibition was 65%.

**Q.** `CCOC(=O)C1=C(C)N=c2sc(=Cc3cc(Cl)ccc3O)c(=O)n2C1c1ccc2c(c1)OCO2` (configuration not stated) was tested. Which Inhibition did it give?
**A.** Its Inhibition is 91%.

**Q.** For `Cc1cnc(C(=O)Nc2cccc(-c3cccc(-c4nc5cccc(C)c5[nH]4)c3)c2)cn1`, which Inhibition is on record?
**A.** The Inhibition was 45%.

**Q.** For `CC(C)c1ccc(N(CC(=O)N/N=C/c2ccc(C(F)(F)F)cc2)S(=O)(=O)c2ccc(C(F)(F)F)cc2)cc1`, which Inhibition is on record?
**A.** The Inhibition was 44%.

**Q.** `COc1ccc2nc(C)cc(Nc3ccc(Cl)cc3)c2c1` was tested. Which Inhibition did it give?
**A.** Its Inhibition is 3%.

**Q.** For `O=C(NCc1cccc(F)c1)Nc1ccc(-c2cccc(-c3nc4ccccc4[nH]3)c2)cc1`, which Inhibition is on record?
**A.** Its Inhibition is 2%.

**Q.** Which Inhibition does the source give for `CN1CCC(NCc2ccc(-c3cccc(S(=O)(=O)NCCc4ccccn4)c3)cc2)CC1.O=C(O)C(F)(F)F` here?
**A.** The Inhibition was 0%.

**Q.** `Cl.NC1=NC(CCc2ccccc2)N(c2ccc(Cl)cc2)C(N)=N1` (configuration not stated) was tested. Which Inhibition did it give?
**A.** The Inhibition was 20%.

**Q.** `N#CN1CC[C@@H](NS(=O)(=O)Cc2ccc(Cl)c(Cl)c2)C1` was tested. Which Inhibition did it give?
**A.** The Inhibition was 94%.

**Q.** `CO/C(=C\C=C\c1cc2cc(Cl)c(Cl)cc2[nH]1)C(=O)NC1CCN(CCOc2ccccc2)CC1` was tested. Which Inhibition did it give?
**A.** The Inhibition was 94%.

**Q.** Which Inhibition does the source give for `Cc1[nH]c(C)c(-c2ccc(OCc3cc(C(F)(F)F)cc(C(F)(F)F)c3)nc2)c(=O)c1Br` here?
**A.** Its Inhibition is 96%.

**Q.** How did the Inhibition turn out when `O=[N+]([O-])c1cccc(-c2nc(-c3ccc(Br)cc3)[nH]c2-c2ccc(Br)cc2)c1` was run?
**A.** Its Inhibition is 44%.

**Q.** For `CC(C)CNC(=O)CN1C(=O)C(c2ccccc2)(c2ccccc2)N=C1N`, which Inhibition is on record?
**A.** The Inhibition was 46%.

**Q.** With `CCOC(=O)C(C(C)=O)C(c1ccccc1)C(C(C)=O)C(=O)OCC` (configuration not stated) as the compound, how does the Inhibition read?
**A.** The Inhibition was 14%.

**Q.** `Cc1cc(=NN=Cc2ccccc2Cl)c2cccc(C)c2[nH]1` was tested. Which Inhibition did it give?
**A.** The Inhibition was 98%.

**Q.** `O=C(/C=C/c1ccc(Cl)c(Cl)c1)NCCCCCN1CCC(NC(=O)Nc2ccc3c(c2)OCO3)CC1` was tested. Which Inhibition did it give?
**A.** The Inhibition was 5%.

**Q.** `CCCNc1ccc(-c2cc(C(N)=O)c3[nH]cc(C4CCN(S(=O)(=O)CC)CC4)c3c2)cn1.O=C(O)C(F)(F)F` was tested. Which Inhibition did it give?
**A.** The Inhibition was 42%.

**Q.** Which Inhibition does the source give for `O=C(C=Cc1ccc(Cl)c(Cl)c1)NCCCCCN1CCCC(CCCNC(=O)C2CC2c2ccccc2)C1` (configuration not stated) here?
**A.** The Inhibition was 5%.

**Q.** For `CCCCCN1C(=O)N(c2ccc(Cl)c(Cl)c2)C(N(O)C(=O)Nc2ccc(Cl)c(Cl)c2)C1(C)C` (configuration not stated), which Inhibition is on record?
**A.** The Inhibition was 99%.

**Q.** For `CCN(CC)/C(=N/C(=N)Nc1ccc(Cl)cc1)NCCCCCCCCN/C(=N\C(=N)Nc1ccc(Cl)cc1)N(CC)CC`, which Inhibition is on record?
**A.** The Inhibition was 94%.

**Q.** How did the Inhibition turn out when `COc1ccc2nccc([C@@H](O)CN3CCC(NCCOc4cccc(C(F)(F)F)c4Cl)CC3)c2c1.O=C(O)C(=O)O` was run?
**A.** The Inhibition was 98%.

**Q.** With `Cc1ccc2[nH]c(-c3cc(-c4ccc(CO)cc4)cnc3N)nc2c1.O=C(O)C(F)(F)F` as the compound, how does the Inhibition read?
**A.** The Inhibition was 6%.

**Q.** Which Inhibition does the source give for `CN1CCC(Oc2ccc(CN3CC[C@H](NC(=O)c4ccc(Cl)c(Cl)c4)C3)cc2Cl)C1.O=C(O)C(F)(F)F` (some centres not stated) here?
**A.** The Inhibition was 78%.

**Q.** Which Inhibition does the source give for `O=C(Nc1cccc(-c2ccc(-c3nc4ccccc4[nH]3)cc2)c1)Nc1ccc(F)c(F)c1F` here?
**A.** The Inhibition was 38%.

**Q.** For `CN1CCN(CC(=O)Nc2cccc(-c3ccc(-c4nc5cc(F)ccc5[nH]4)s3)c2)CC1`, which Inhibition is on record?
**A.** Its Inhibition is 94%.

**Q.** With `COc1ccc(-c2ccc(NC(=O)c3ccc(C#N)cc3)cc2)cc1CN1CCCC1.O=C(O)C(F)(F)F` as the compound, how does the Inhibition read?
**A.** Its Inhibition is 51%.

**Q.** `Cc1cc(-c2ccc3occ(CCN)c3c2)cnc1N` was tested. Which Inhibition did it give?
**A.** Its Inhibition is 56%.

**Q.** `COc1ccc(Br)cc1/C=C/C(=O)Nc1ccc(C2CCCN(C)C2)cc1.O=CO` (configuration not stated) was tested. Which Inhibition did it give?
**A.** Its Inhibition is 35%.

**Q.** Which Inhibition does the source give for `Cc1ccc(Nc2nnc(SCC(=O)Nc3ccc(CN4CCCC4)cc3)s2)cc1` here?
**A.** Its Inhibition is 0%.

**Q.** For `CCn1ncc2c(NC3CCOCC3)c(CNC(=O)c3ccnn3C)c(C)nc21`, which Inhibition is on record?
**A.** The Inhibition was 98%.

**Q.** Which Inhibition does the source give for `COC(=O)c1cc(C(O)CNC(C)CCc2cccc(F)c2)ccc1O.Cl` (configuration not stated) here?
**A.** The Inhibition was 77%.

**Q.** For `CC(C)COc1ccc(Cl)cc1Cc1nc(-c2nc3ccc(CN4CCN(C)CC4)cc3[nH]2)co1.Cl`, which Inhibition is on record?
**A.** Its Inhibition is 57%.

**Q.** For `CCCCCCOc1ccc(C(=O)NCCCC2CCCN(CCCCCNC(=O)C=Cc3ccc(Cl)c(Cl)c3)C2)cc1` (configuration not stated), which Inhibition is on record?
**A.** Its Inhibition is 12%.

**Q.** For `N#Cc1cncc(-c2nc3c(N4CCN(c5cnccn5)CC4)cccc3n2CCNCc2ccccc2)c1.O=C(O)C(F)(F)F`, which Inhibition is on record?
**A.** Its Inhibition is 31%.
